Molecules are shown by their SMILES. The panel holds about 83,000 compounds, 20% with a hit somewhere; the sample as a whole holds those more often.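 Compound tested at a single concentration for 48 hours in 96-well plates; a percent growth value below 10 was scored as active.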 A number with no mark means an inactive call. Activity calls are given as the source filed them.

This experiment has as its system MDA-MB-468 breast. In words: NCI-60 one-dose screen, 48 h (100 = growth as untreated, 0 = no growth, -100 = all killed). As to conditions: 10 µM unless noted.
Turning to `O=S(=O)(NCCNc1nccc(-c2c(-c3ccc(F)cc3)nc3sccn23)n1)c1ccc(F)cc1`, the growth was 52.1%.
For the compound `Cc1ccc(N)c(O)c1`, the growth is 78.7%.
In the case of `O=C(O)/C=C/c1cn(-c2ccccc2)nc1-c1ccc(F)cc1`, the growth is 104%.
Consider `Cc1cc(=O)[nH]c(N/N=C/c2cc(Br)ccc2O)n1`, for which the growth is 3.37% (active).
For `CCOC(=O)C1=C(CCl)NC(=O)NC1c1ccc2c(c1)OCO2` (stereo not given) the value was -1.1% (active).
`CC(=O)c1c(C)nc(-c2cc(C)cc(Cl)c2)nc1-c1cccc(Oc2ccccc2)c1`: the growth was 60.8%.
For `O=C(Cn1c2ccccc2c2ccncc21)N/N=C/c1c[nH]c2ccccc12` the value was 43.4%; for `O=C1Nc2cc(-c3ccc(NC(=O)c4ccccc4)cc3)ccc2/C1=C/c1ccc[nH]1`, 2.14% (active).
In the case of `CN(C)CC(O)c1ccc2cc(Br)c3ccccc3c2c1` (stereo not given) it was -0.132% (active); in that of `CCOC(=O)NC(/C=C/c1ccccc1)NC(=O)OCC`, 99.7%; in that of `Cc1c2ccncc2c(C)c2c1c1ccccc1n2CCCCCC(=O)O`, 86.3%.
Regarding `N[C@H](CS)C(=O)O`, the growth was 93.1%.
For `O=C1OC(Cc2ccccc2)C1c1ccccc1` (stereo not given) the value was 97.4%.
In the case of `O=S(=O)(O)c1ccc(O)c2ccccc12`, the growth was 104%.
In the case of `COc1cc(OCc2cccc(-c3ccc(C(O)c4nccs4)cc3)c2C)cc(OC)c1CNCCNC(C)=O` (stereo not given) it was 92.1%; in that of `NNc1ccc(Cl)cc1Cl`, 91.5%; in that of `N#CC1=C(N)Oc2c(ccc3ccccc23)C1c1cccs1` (stereo not given), 26.5%.
In the case of `COc1ccc(/C=N/c2cc(C(C)(C)C)nn2-c2ccccc2)cc1` it was 124%; in that of `CCOC(=O)c1ccc2[nH]c(O)c(C(=Nc3ccc(N(C)C(=O)CN4CCN(C)CC4)cc3)c3ccccc3)c2c1`, -84.4% (active); in that of `CC(=O)Nc1ccc2c(c1)C(=O)c1cccc(C(=O)O)c1-2`, 90.9%.
In the case of `COc1ccc(CNC(=O)C(O)C(Cc2ccccc2)NC(=O)c2[nH]c3ccccc3c(=O)c2C)cc1OC` (stereo not given) it was 102%; in that of `CCN(CC)c1cc(C)c(Cc2c(OC)ccc3ccccc23)cc1C`, 99.6%.
Regarding `CCCCCCN(CCCCCC)CC(O)c1ccc2c3c(cccc13)CC2` (stereo not given), the growth was 55.6%.
On to `Cc1ccsc1-c1ccc2c(c1)COC2(CCCN(C)C)c1ccc(F)cc1` (stereo not given), for which the growth was -8.34% (active).
In the case of `O=C(/C=C/c1cccc2ccccc12)c1ccc(NC(=O)c2ccccc2CN2C(=O)c3ccccc3C2=O)cc1` it was 51.3%; in that of `N=C(N)c1ccc(-c2ccc(-c3cccs3)s2)cc1`, -80.6% (active).
`Cc1cccc(-[n+]2noc(N)n2)c1`: the growth is 96.4%.
In the case of `CC[C@@H]1C(=O)N(C)c2cnc(Nc3ccc(C(=O)NC4CCC(N5CCN(CC6CC6)CC5)CC4)cc3OC)nc2N1C(C)C` (stereo not given in full), the growth was -54.1% (active).
In the case of `O=C(O)COc1ccc(Cl)cc1C1CCCCC1` it was 97.6%.
In the case of `Cc1cc(O)c2c(c1)C1OC(=O)CCCCCN1C1=C2C(=O)c2cccc(OC3CC(O)C(O)C(C)O3)c2C1=O` (stereo not given) it was 58.3%; in that of `C=C1NC(=O)C(C(C)CC)NC(=O)C2CSCC(NC(=O)CCC(=O)O)C(=O)NC(Cc3ccccc3)C(=O)NC(C)C(=O)NC(CC(C)CC)C(=O)NC(C(=O)NC(Cc3ccccc3)C(=O)N3CCCC3C(=O)N2)C(C)OC(=O)C(CO)NC(=O)C(C(O)COC)N(C)C(=O)C(C(C)C)NC(=O)C(CC(C)CC)NC1=O` (stereo not given), 0.0436% [6 µM] (active); in that of `O=C1c2c(c3c4cccnc4[nH]c3c3ccc4ccccc4c23)C(=O)N1O`, 45.5%.
On to `COc1cc(C2CC(c3ccc(Nc4nc(NCCO)nc(NCCO)n4)cc3)=NN2c2cc(Cl)cc(Cl)c2)cc(OC)c1OC` (stereo not given), for which the growth is -9.24% (active).
For `CC1=CC(=O)N(c2cccc3c(N4C(=O)C=C(C)C4=O)cccc23)C1=O` the value was 23.6%; for `N#Cc1nc(-c2ccccc2)oc1S(=O)(=O)N1CCN(c2ccc(F)cc2)CC1`, 44.8%; for `Cc1ccccc1Cn1cnc2ccc(-c3cc(NC(=O)c4ccc(NC5CCN(C)CC5)cc4)n[nH]3)cc21`, 94.5%.
With `Cc1ccc(C2=Nc3c(N)nc(N)nc3NC(c3cccc(Nc4ccnc5cc(C(F)(F)F)ccc45)c3)C2)cc1` (stereo not given), the growth was 14.7%.
For `O=[N+]([O-])c1ccc2ncccc2c1Cl` the value was -2.71% (active).
Turning to `N#C/C(=C\c1ccc(Br)cc1)c1cc2ccccc2[nH]1`, the growth is 82.8%.
Consider `Nc1ncnc2c1C(c1ccc(Br)cc1)c1sc3c(F)cccc3c1O2` (stereo not given), for which the growth was 103%.

For the origin of these results see PubChem BioAssay (NCI).
